We go through 34 molecules from ChEMBL document CHEMBL1961873, “Compounds: GSK PKIS; Assays: Nanosyn kinase panel” (2012).

Test [1] has as its target RAF proto-oncogene serine/threonine-protein kinase (Homo sapiens) (UniProt P04049). The following applies: at 1 µM.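 Further: values are the mean percent inhibition of CRAF.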
Test [2] addresses T1, Interleukin-1 receptor-associated kinase 4 (Homo sapiens) (UniProt Q9NWZ3).
T1 sequence (whole entry): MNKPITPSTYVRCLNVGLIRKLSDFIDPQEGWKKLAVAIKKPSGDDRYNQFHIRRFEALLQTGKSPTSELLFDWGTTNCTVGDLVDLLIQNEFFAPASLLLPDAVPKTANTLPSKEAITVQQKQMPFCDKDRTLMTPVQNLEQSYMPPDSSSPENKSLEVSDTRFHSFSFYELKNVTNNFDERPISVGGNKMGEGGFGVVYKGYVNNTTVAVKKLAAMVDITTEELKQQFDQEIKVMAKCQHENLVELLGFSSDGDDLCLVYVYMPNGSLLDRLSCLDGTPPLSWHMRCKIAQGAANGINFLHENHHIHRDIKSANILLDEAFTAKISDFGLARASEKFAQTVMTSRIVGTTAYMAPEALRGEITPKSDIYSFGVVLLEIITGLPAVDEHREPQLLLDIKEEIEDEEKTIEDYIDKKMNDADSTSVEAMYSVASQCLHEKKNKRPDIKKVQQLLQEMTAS
The following applies: at 0.1 µM.

Test [3] deals with T1, Interleukin-1 receptor-associated kinase 4 (Homo sapiens). The following applies: at 1 µM.
In test [4] the target is Leucine-rich repeat serine/threonine-protein kinase 2 (Homo sapiens) (UniProt Q5S007). The note with it: at 0.1 µM.
Test [5] has the same target. The following applies: at 1 µM.
Test [6] has as its system Leucine-rich repeat serine/threonine-protein kinase 2 (Homo sapiens), Q5S007 [G2019S]. The following applies: at 0.1 µM.
Test [7] has the same test system. The note with it: at 1 µM.

The term inhibition denotes the change of the read-out against control, counted positive when it falls.

RAF proto-oncogene serine/threonine-protein kinase (Homo sapiens), sequence (P04049 whole entry): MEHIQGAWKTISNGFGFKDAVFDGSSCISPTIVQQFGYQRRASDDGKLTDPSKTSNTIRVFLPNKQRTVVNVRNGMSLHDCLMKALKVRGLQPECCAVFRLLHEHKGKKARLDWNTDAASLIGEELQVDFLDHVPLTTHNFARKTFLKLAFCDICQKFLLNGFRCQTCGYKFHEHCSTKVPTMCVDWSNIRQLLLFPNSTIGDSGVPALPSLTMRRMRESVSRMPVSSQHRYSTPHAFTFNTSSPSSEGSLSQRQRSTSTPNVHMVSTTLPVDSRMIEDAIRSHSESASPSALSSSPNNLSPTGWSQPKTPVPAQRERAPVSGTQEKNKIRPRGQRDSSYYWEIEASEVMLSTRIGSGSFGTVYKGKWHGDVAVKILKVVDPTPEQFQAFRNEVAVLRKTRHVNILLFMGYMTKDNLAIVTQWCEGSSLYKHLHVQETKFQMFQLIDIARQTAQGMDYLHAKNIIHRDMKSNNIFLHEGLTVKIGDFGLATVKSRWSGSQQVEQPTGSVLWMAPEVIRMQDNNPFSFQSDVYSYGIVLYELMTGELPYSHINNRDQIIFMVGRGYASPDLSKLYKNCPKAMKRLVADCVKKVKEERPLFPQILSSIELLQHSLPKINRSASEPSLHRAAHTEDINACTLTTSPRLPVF
Leucine-rich repeat serine/threonine-protein kinase 2 (Homo sapiens), sequence (Q5S007 whole entry): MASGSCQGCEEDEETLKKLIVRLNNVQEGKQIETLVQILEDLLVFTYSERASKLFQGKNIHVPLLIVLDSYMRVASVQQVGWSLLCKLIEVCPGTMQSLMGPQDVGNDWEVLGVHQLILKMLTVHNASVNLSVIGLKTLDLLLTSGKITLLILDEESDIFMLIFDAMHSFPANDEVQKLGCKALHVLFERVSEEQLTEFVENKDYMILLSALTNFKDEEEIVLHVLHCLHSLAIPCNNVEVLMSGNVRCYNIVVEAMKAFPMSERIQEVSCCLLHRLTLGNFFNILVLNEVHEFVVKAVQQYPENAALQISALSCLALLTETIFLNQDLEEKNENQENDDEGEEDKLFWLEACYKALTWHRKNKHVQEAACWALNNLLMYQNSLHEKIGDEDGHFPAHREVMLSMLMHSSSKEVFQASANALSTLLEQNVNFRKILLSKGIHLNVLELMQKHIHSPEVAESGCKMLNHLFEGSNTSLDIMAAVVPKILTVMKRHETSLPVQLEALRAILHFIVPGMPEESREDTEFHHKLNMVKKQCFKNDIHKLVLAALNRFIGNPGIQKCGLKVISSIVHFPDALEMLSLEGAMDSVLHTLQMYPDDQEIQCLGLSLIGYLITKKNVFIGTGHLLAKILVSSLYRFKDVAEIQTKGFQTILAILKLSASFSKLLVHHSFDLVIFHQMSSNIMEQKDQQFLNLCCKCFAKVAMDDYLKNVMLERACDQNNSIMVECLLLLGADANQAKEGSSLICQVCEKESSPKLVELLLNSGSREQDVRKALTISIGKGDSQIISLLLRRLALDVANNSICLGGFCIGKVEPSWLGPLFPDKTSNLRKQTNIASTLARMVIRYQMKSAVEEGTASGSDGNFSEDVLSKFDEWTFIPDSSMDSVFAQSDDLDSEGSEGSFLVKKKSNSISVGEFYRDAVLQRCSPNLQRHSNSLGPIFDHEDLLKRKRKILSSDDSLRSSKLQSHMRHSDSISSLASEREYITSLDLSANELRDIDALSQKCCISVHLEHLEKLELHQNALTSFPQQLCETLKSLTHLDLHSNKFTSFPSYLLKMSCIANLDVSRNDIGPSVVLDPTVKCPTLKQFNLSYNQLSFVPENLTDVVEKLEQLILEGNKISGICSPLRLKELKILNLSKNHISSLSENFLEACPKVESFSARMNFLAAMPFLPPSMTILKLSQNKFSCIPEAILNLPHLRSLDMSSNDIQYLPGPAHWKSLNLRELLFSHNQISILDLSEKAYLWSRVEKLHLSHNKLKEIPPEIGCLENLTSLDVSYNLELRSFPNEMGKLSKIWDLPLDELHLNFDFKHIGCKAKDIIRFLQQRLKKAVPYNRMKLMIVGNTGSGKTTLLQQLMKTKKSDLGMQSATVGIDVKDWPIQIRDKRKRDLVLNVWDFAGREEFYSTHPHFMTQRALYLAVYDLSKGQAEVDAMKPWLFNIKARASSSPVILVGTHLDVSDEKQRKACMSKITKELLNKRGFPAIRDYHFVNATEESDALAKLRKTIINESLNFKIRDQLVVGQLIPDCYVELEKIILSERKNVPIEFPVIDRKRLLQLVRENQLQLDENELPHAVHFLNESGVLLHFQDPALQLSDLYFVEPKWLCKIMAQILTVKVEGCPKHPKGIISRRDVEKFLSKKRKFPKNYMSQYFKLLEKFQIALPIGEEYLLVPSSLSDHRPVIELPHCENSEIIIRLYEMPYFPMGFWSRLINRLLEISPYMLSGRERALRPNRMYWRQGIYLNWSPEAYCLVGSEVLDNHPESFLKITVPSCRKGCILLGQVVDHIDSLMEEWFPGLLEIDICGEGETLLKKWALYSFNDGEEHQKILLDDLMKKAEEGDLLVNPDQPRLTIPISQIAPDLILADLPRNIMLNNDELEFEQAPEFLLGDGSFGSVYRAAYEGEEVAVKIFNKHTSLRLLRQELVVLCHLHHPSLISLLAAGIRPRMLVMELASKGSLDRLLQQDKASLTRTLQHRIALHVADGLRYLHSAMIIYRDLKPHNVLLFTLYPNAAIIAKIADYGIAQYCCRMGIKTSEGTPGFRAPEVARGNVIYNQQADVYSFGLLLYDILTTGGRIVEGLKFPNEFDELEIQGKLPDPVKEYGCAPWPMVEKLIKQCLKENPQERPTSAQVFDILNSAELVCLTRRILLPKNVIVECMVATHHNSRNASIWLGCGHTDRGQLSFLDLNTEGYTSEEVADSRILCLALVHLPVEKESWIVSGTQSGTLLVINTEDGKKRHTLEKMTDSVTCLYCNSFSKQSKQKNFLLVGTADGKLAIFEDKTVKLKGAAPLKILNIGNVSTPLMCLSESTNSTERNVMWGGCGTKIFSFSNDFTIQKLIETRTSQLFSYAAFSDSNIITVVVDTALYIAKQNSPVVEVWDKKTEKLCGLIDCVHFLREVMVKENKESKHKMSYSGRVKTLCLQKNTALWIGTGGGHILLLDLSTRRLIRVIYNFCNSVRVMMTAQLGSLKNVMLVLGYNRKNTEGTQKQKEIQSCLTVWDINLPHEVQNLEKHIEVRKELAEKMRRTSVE
Leucine-rich repeat serine/threonine-protein kinase 2 (Homo sapiens), Q5S007 [G2019S], sequence (Q5S007 whole entry G2019S): as the sequence (Q5S007 whole entry) above, with G2019S counted along it

Take `NS(=O)(=O)c1cccc(-c2cc3ccncc3cc2OCc2ccccc2)c1`: the inhibition came to 0.71% in test [1]; 1.17% in test [2]; 2.26% in test [3]; 4.42% in test [4]; 8.85% in test [5]; 4.16% in test [6]. For the same molecule, the inhibition in test [7] was found to be 8.74%.

For `NS(=O)(=O)c1ccc(NC=C2C(=O)Nc3ccc4ncsc4c32)cc1`, the inhibition in test [1] is -1.97%; in test [2], 0.1%; in test [3], 4.43%; in test [4], 23.9%; in test [5], 78.8%; in test [6], 48.8%. For the same molecule, the inhibition in test [7] is 59.7%.

For the molecule `Cc1ccc2c(-c3ccnc(Nc4cccc(C(F)(F)F)c4)n3)c(-c3ccccc3)nn2n1`, the inhibition in test [1] stood at 3.34%; in test [2], 2.03%; in test [3], 2.78%; in test [4], 1.87%; in test [5] it was 7.47%; in test [6], 2.59%. Further, the inhibition in test [7] came out at 4.94%.

On to `NS(=O)(=O)c1ccc(-c2cc3ccncc3cc2OCc2ccccc2)cc1`, for which the inhibition in test [1] is 1.99%; in test [2], -1.18%; in test [3] it was 1.31%; in test [4] it was 2.38%; in test [5], 7.53%; in test [6], 1.82%. In addition, in test [7], the inhibition worked out at 8.17%.

Regarding `Cc1cc(Cl)cc2c1NC(=O)C2=NNc1ccc(S(N)(=O)=O)cc1`, the inhibition in test [1] was found to be 3.57%; in test [2], 3.1%; in test [3], 1.43%; in test [4] it was 0.71%; in test [5] it was 2.23%; in test [6], 1.78%. For the same molecule, the inhibition in test [7] was 4.5%.

On to `COc1cc2ncnc(Nc3ccc4c(cnn4Cc4ccccc4)c3)c2cc1OC`, for which the inhibition in test [1] was -1.93%; in test [2], 0.58%; in test [3], 1.32%; in test [4], 3.78%; in test [5], 14.3%; in test [6], 6.86%. In addition, in test [7], the inhibition amounted to 13.8%.

With `ON=C1CCc2cc(-c3nc(C4CCNCC4)[nH]c3-c3ccncc3)ccc21`, the inhibition was 10.2% in test [1]; 4% in test [2]; -0.27% in test [3]; 1.51% in test [4]; 2.68% in test [5]; 0.74% in test [6]. Also, the inhibition in test [7] was determined as 4.07%.

With `CCS(=O)(=O)c1ccc(OC)c(Nc2nccc(N(C)c3ccc4c(C)n[nH]c4c3)n2)c1`, the inhibition was determined as 3.08% in test [1]; 1.47% in test [2]; 1.99% in test [3]; 5.36% in test [4]; 22.5% in test [5]; 8.48% in test [6]. The inhibition in test [7] came out at 27.3%.

As to `CCn1c(-c2nonc2N)nc2c(C#CC(C)(C)O)nc(OCCNC)cc21`, the inhibition was 0.54% in test [1]; 2.16% in test [2]; 3.06% in test [3]; -2.14% in test [4]; 0.49% in test [5]; -0.46% in test [6]. In addition, in test [7], the inhibition was found to be 2.51%.

Regarding `Cc1cc(-c2ccccn2)cc(C)c1/C=C/c1cncc(-c2nn[nH]n2)c1`, the inhibition turned out to be 0.84% in test [1]; 1.97% in test [2]; 2.42% in test [3]; 1.5% in test [4]; 10.7% in test [5]; 3.32% in test [6]. Besides, the inhibition in test [7] came out at 8.55%.

Take `Nc1nccc(-c2c(-c3ccc(F)cc3)ncn2CCCN2CCOCC2)n1`: the inhibition came out at 2.86% in test [1]; 3.35% in test [2]; 2.13% in test [3]; 1.92% in test [4]; 1.82% in test [5]; 2.45% in test [6]. Besides, the inhibition in test [7] came out at 2.14%.

As to `CS(=O)(=O)Nc1cccc(-c2ccc3c(NC(=O)C4CC4)n[nH]c3c2)c1`, the inhibition in test [1] was 16.5%; in test [2], 4.95%; in test [3], 0.25%; in test [4], 1.1%; in test [5], 5.23%; in test [6] it was 2.67%. Moreover, the inhibition in test [7] was determined as 5.19%.

`CC(C)c1ccc2c(c1)NC(=O)/C2=N/Nc1ccc(S(N)(=O)=O)cc1`: the inhibition in test [1] is -0.41%; in test [2] it was 0.36%; in test [3], 0.49%; in test [4], -0.37%; in test [5] it was 9.75%; in test [6], 2.27%. Besides, the inhibition in test [7] came to 11.5%.

Turning to `CN(C)CCCn1c(-c2nonc2N)nc2cnccc21`, the inhibition in test [1] was determined as 1.81%; in test [2] it was 4.22%; in test [3], 1.99%; in test [4] it was 3.63%; in test [5] it was 2.14%; in test [6] it was 2.04%. The inhibition in test [7] came to 2.51%.

For the molecule `COc1ccc(-c2nn3ncccc3c2-c2ccnc(Nc3cccc(C(F)(F)F)c3)n2)cc1`, the inhibition was -0.7% in test [1]; 2.1% in test [2]; 1.92% in test [3]; 2.5% in test [4]; 2.68% in test [5]; 2.73% in test [6]. For the same molecule, in test [7], the inhibition was -0.13%.

In the case of `COc1cc(Nc2nccc(-c3cnn4ncccc34)n2)cc(OC)c1`, the inhibition in test [1] worked out at 10.1%; in test [2], 5.71%; in test [3], 18.6%; in test [4], 18.7%; in test [5] it was 24.4%; in test [6], 22.1%. In test [7], the inhibition came to 62.9%.

Take `Cc1cc(O)cc(C)c1/C=C/c1cncc(C(=O)N(C)C)c1`: the inhibition is -5.4% in test [1]; -1.62% in test [2]; 2.21% in test [3]; 4.81% in test [4]; 7.82% in test [5]; 3.29% in test [6]. Also, in test [7], the inhibition is 7.6%.

Take `CN(C)C(=O)O[C@H]1CN[C@H](C#Cc2cc3ncnc(Nc4ccc(OCc5cccc(F)c5)c(Cl)c4)c3s2)C1`: the inhibition in test [1] is 5.68%; in test [2], -3.18%; in test [3] it was 1.16%; in test [4] it was 1.64%; in test [5], 2.05%; in test [6], 4.13%. The inhibition in test [7] is 6.83%.

For `NC(=O)c1cccc(Nc2nccc(Nc3cccc(F)c3)n2)c1`, the inhibition in test [1] is -1.43%; in test [2], 0.1%; in test [3] it was 2.52%; in test [4] it was -0.11%; in test [5] it was 10%; in test [6] it was 1.9%. Further, the inhibition in test [7] worked out at 18.2%.

On to `NS(=O)(=O)c1ccc(Nc2cc(-c3cccc(O)c3)n[nH]2)cc1`, for which the inhibition in test [1] was -1.78%; in test [2] it was 0.88%; in test [3] it was 2.85%; in test [4] it was 6.39%; in test [5], 12.4%; in test [6], 6.39%. Also, the inhibition in test [7] was 17.1%.

With `COc1ccc2ncnc(Nc3ccc(OCc4ccccc4)cc3)c2c1`, the inhibition in test [2] is 3.13%; in test [3] it was 0.86%; in test [4] it was 1.61%; in test [5], 4.95%; in test [6], 2.19%; in test [7], 13.1%.

For `CCn1c(-c2nonc2N)nc2ccc(F)cc21`, the inhibition in test [1] is 0.22%; in test [2], 1.39%; in test [3] it was 2.93%; in test [4], 4.04%; in test [5], 8.92%; in test [6], 4.92%. The inhibition in test [7] was determined as 4.42%.

As to `COc1cccc(-n2ncc3c(N/N=C/c4ccc(C)cc4)ncnc32)c1`, the inhibition turned out to be 0.4% in test [1]; 2.16% in test [2]; 4.05% in test [3]; 10.2% in test [4]; 18.8% in test [5]; 11.3% in test [6]. For the same molecule, the inhibition in test [7] is 27.9%.

As for `NS(=O)(=O)c1cccc(Nc2cc(-c3ccc(F)cc3)n[nH]2)c1`, the inhibition was -8.3% in test [1]; -1.86% in test [2]; 1.25% in test [3]; 4.6% in test [4]; 10.5% in test [5]; 5.16% in test [6]. Moreover, in test [7], the inhibition amounted to 12.2%.

Consider `c1ccc(Cc2nc3ccc(Nc4ncnc5ccccc45)cc3[nH]2)cc1`, for which the inhibition in test [1] is 8.44%; in test [2], -1.86%; in test [3] it was 1.52%; in test [4], 0.2%; in test [5] it was 4.18%; in test [6], 3.52%. Besides, the inhibition in test [7] stood at 9.17%.

For the molecule `COc1cccc(-n2nc(C)c3c(N/N=C(\C)c4ccncc4)ncnc32)c1`, the inhibition was -2.83% in test [1]; -0.08% in test [2]; 0.93% in test [3]; 2.29% in test [4]; 4.69% in test [5]; 2.88% in test [6]. In test [7], the inhibition turned out to be 4.64%.

Consider `CN(C)C(=O)O[C@@H]1CN[C@@H](C#Cc2cc3ncnc(Nc4ccc(OCc5cccc(F)c5)c(Cl)c4)c3s2)C1`, for which the inhibition is 2.83% in test [2]; 0.5% in test [3]; 0.07% in test [4]; 0.34% in test [5]; 1.22% in test [6]; 4.14% in test [7].

Turning to `OCc1ccc(-c2nc(-c3ccccn3)c(-c3ccc4c(c3)OCO4)[nH]2)cc1`, the inhibition in test [1] was -7.97%; in test [2], -4.02%; in test [3] it was 2.42%; in test [4], 4.19%; in test [5] it was 6.97%; in test [6] it was 5.62%. For the same molecule, the inhibition in test [7] stood at 9.65%.

Consider `CCCN1CCCC(c2ccc(Nc3nc(Nc4cc(F)ccc4C(N)=O)c4cc[nH]c4n3)c(OC)c2)C1` (stereo not given), for which the inhibition in test [1] was -4.64%; in test [2], 3.05%; in test [3] it was 3.34%; in test [4] it was 86.9%; in test [5], 88.3%; in test [6], 80.5%. The inhibition in test [7] came to 83.5%.

`C[C@@H](Oc1cc(-n2cnc3ccc(OC[C@@H](O)CO)cc32)sc1C(N)=O)c1ccccc1Cl`: the inhibition in test [1] is 5.77%; in test [2], 1.29%; in test [3], -0.05%; in test [4] it was 3.25%; in test [5], 17.3%; in test [6] it was 5.39%. Moreover, the inhibition in test [7] came out at 28.7%.

Turning to `COc1cccc(-n2ncc3c(N/N=C/c4ccc(S(C)(=O)=O)cc4)ncnc32)c1`, the inhibition in test [1] was -5.96%; in test [2] it was -3.29%; in test [3] it was 1.12%; in test [4] it was -1.93%; in test [5], -1.56%; in test [6], 2.72%. For the same molecule, in test [7], the inhibition came out at 6.75%.

Take `Cc1ccc(O)cc1Nc1ccnc2ccc(S(C)(=O)=O)cc12`: the inhibition in test [1] was 9.12%; in test [2], 4.59%; in test [3], 3.6%; in test [4], 4.8%; in test [5] it was 18.7%; in test [6], 12.5%. In test [7], the inhibition was determined as 48%.

Consider `Cc1ccc2c(c1)/C(=N/Nc1ccc(S(N)(=O)=O)cc1)C(=O)N2`, for which the inhibition was 2.09% in test [2]; -0.03% in test [3]; 6.44% in test [4]; 13.1% in test [5]; 9.36% in test [6]; 46.2% in test [7].

As for `Cc1ccc(NC(=O)CC2CC2)cc1-c1ccc(C(=O)NCC2CC2)cc1`, the inhibition in test [1] was 2.03%; in test [2], -2.97%; in test [3] it was 2.2%; in test [4] it was 2.09%; in test [5], 7.62%; in test [6], 3.23%. Also, the inhibition in test [7] turned out to be 6.82%.
